# This is part of a sample that, as a whole, favours compounds with a hit. Of some 83,000 tested, about 20% had one in any assay.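 Single-concentration screen, 48 h exposure, 96-well plates. Endpoint: percent growth. Below 10 = active.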 A number with no mark means an inactive call. The source made the active and inactive calls.
# Key:
# Assay in all cases: NCI-60 one-dose screen, 48 h (100 = growth as untreated, 0 = no growth, -100 = all killed)
# Details in all cases: 10 µM unless noted
# HCT-15 colon = test system: HCT-15 colon
# HT29 colon = test system: HT29 colon
# SNB-75 CNS = test system: SNB-75 CNS
# SNB-19 CNS = test system: SNB-19 CNS
# U251 CNS = test system: U251 CNS
# PC-3 prostate = test system: PC-3 prostate
# SK-MEL-5 melanoma = test system: SK-MEL-5 melanoma
# UACC-62 melanoma = test system: UACC-62 melanoma
# LOX IMVI melanoma = test system: LOX IMVI melanoma
# SK-MEL-28 melanoma = test system: SK-MEL-28 melanoma
# SK-MEL-2 melanoma = test system: SK-MEL-2 melanoma
# EKVX NSCLC = test system: EKVX NSCLC
# SN12C renal = test system: SN12C renal
# UO-31 renal = test system: UO-31 renal
# TK-10 renal = test system: TK-10 renal
# ACHN renal = test system: ACHN renal
# CAKI-1 renal = test system: CAKI-1 renal
# A498 renal = test system: A498 renal
# CCRF-CEM leukemia = test system: CCRF-CEM leukemia
# MOLT-4 leukemia = test system: MOLT-4 leukemia
Structure (SMILES),growth (HCT-15 colon),growth (HT29 colon),growth (SNB-75 CNS),growth (SNB-19 CNS),growth (U251 CNS),growth (PC-3 prostate),growth (SK-MEL-5 melanoma),growth (UACC-62 melanoma),growth (LOX IMVI melanoma),growth (SK-MEL-28 melanoma),growth (SK-MEL-2 melanoma),growth (EKVX NSCLC),growth (SN12C renal),growth (UO-31 renal),growth (TK-10 renal),growth (ACHN renal),growth (CAKI-1 renal),growth (A498 renal),growth (CCRF-CEM leukemia),growth (MOLT-4 leukemia)
CCCCc1nc(Cl)c(C2CC(c3ccc(S(N)(=O)=O)cc3)=NN2c2cc(Cl)cc(Cl)c2)[nH]1 (stereo not given),45.7%,23.3%,62.2%,36.4%,23.5%,36.4%,57.9%,38.8%,-6.25% (active),55.2%,47.2%,51.3%,48.6%,58.3%,84.6%,59.7%,40.5%,81.7%,26.2%,12.3%
C=C1C(=O)O[C@H]2[C@H]1CC/C(COC(=O)NCc1c[nH]c3ccc(OC)cc13)=C\CC[C@@]1(C)O[C@@H]21,-26.1% (active),-53.2% (active),63.2%,64.4%,9.85% (active),-2.65% (active),15.1%,-31.6% (active),-59.6% (active),-23.9% (active),35.9%,33.9%,10.9%,-85% (active),-40.3% (active),-10.7% (active),-2.21% (active),94.1%,-7.78% (active),2.7% (active)
O=C(Nc1cccc(Cl)c1)Nc1ccccc1Cl,93.6%,80.8%,89.4%,102%,87.3%,57.1%,102%,63.7%,89.1%,95.4%,98.5%,72.1%,81.5%,69.8%,88.5%,89.9%,71.4%,63.4%,84.7%,75%
Nc1nc(N)c2cc(NCc3ccc(Cl)c(Cl)c3)ccc2n1,-80% (active),-76.3% (active),-97.1% (active),-85.6% (active),-94.5% (active),-88.7% (active),-97.5% (active),-84% (active),-80.4% (active),-94.1% (active),-79.2% (active),-78.8% (active),-79.5% (active),-75.4% (active),-93.8% (active),-94.8% (active),-68.4% (active),34.2%,-49.2% (active),-55.6% (active)
Nc1c(C(=O)Nc2cccc(Cl)c2)sc2nc3c(cc12)C(=O)CCC3,32.4%,23.9%,25.9%,38.2%,46.4%,29.1%,27.2%,43.7%,46.1%,51.4%,69.7%,58.2%,54.4%,57.1%,65%,54.2%,40.3%,49.3%,13.5%,57.1%
CNCCCn1c2c(c3ccc(Cl)cc3c1=O)C(=O)c1cc(OC)cnc1-2,-57.6% (active),-80.5% (active),14.7%,28.3%,-86.5% (active),38.6%,32.4%,11%,-83.7% (active),72.2%,77.3%,63.8%,39.7%,33.4%,54.2%,19.8%,35.3%,20.5%,-22.5% (active),-29.9% (active)
CCN(CC)CCCC(C)Nc1c(-c2ccccc2)cnc2cc(Cl)ccc12 (stereo not given),29.5%,-33.5% (active),132%,101%,58.1%,64.5%,55.3%,97.2%,19.2%,15.3%,35.1%,83.4%,74.1%,50.3%,59.8%,93%,85.8%,60%,62.1%,48.5%
CCN1C(=O)N(CC)C2C1NC(=O)N2/N=C/C=C/c1ccccc1 (stereo not given),26.9%,14.6%,30.8%,47.3%,38.8%,34.6%,18%,20.6%,32.9%,53.2%,34.3%,53.8%,61.3%,57.6%,69.3%,48.1%,47.2%,25.2%,19.1%,43.7%
CSc1ccc(/C=C2\C=C(CC(=O)NCc3ccc(C(=O)c4ccccc4)cc3)c3cc(F)ccc32)cc1,5.88% (active),-15.1% (active),-18.4% (active),18.2%,-2.89% (active),12.4%,-51.4% (active),3.75% (active),5.66% (active),18.2%,-3.62% (active),25.5%,9.57% (active),26.6%,13.8%,2.09% (active),7.79% (active),-10.5% (active),11.5%,9.47% (active)
Cc1ccc(C)c(NC(=O)c2sc3c(=O)[nH]cnc3c2C)c1,49.8%,34.9%,81.1%,91.7%,86.1%,83.4%,74.4%,61.1%,85%,89.3%,41.4%,85%,101%,74.9%,77.8%,116%,64.5%,70.3%,83.1%,69.9%
O=S(=O)(Cc1ccc(Cl)cc1Cl)c1ccc(Cl)cc1,31.8%,9.72% (active),18.8%,44%,25.8%,31.1%,39.8%,44.6%,15.7%,65.9%,31.1%,63.4%,49.4%,46.2%,32.6%,55.7%,38.1%,42.5%,10.8%,33.3%
CC(C)c1cccc(C#N)c1,113%,104%,83.7%,99%,94.8%,85.5%,92.3%,102%,95.3%,105%,120%,94%,97.3%,98.7%,121%,115%,98.9%,92.3%,90%,101%
CC(NC(=O)c1ccccc1)C(=O)Nc1ccccc1 (stereo not given),115%,103%,88.3%,107%,101%,92.8%,104%,104%,99.6%,115%,104%,105%,109%,94.9%,103%,103%,107%,103%,90.4%,101%
O=C(N/N=C/c1ccccc1O)c1ccncc1,28.5%,42.7%,86.2%,66.6%,39.2%,69.5%,75.5%,33.5%,50.8%,61.1%,55.9%,36.9%,78%,33.5%,57.7%,56.8%,41.3%,87.7%,29.1%,9.31% (active)
CCCNCCC(C)=O,111%,98.1%,107%,97.1%,68.8%,97.1%,115%,98%,94.5%,108%,118%,89.6%,102%,92.4%,101%,106%,106%,94.2%,107%,112%
CC(C)c1nc2ccccc2n1CC(=O)N/N=C/c1cccc(O)c1,104%,104%,94.1%,91.8%,103%,87.9%,100%,86.3%,99.6%,97.2%,107%,105%,94.1%,80.2%,93.5%,95.7%,101%,88%,94.9%,91.9%
